# A number with no mark means an inactive call.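 The calls were made as follows: active = growth AUC significantly below the DMSO wells by Dunnett test; inactive = the rest.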
# Key:
# Assay in all cases: relative growth (AUC of 72 h growth curve relative to DMSO control, dAUC) (ratio); higher = more growth (less inhibition), active = hit call of the paper
# Settings in all cases: 20 µM
# Community 7 = system: Community 7
# Method in brief: (§1)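 Each chemical was tested at 20 µM (1% DMSO) in 96-well plates seeded with a 1:100 dilution of cultures grown to carrying capacity in Luria–Bertani medium. These were isolates from Icelandic stream sediments and Silwood Park soil, as well as whole sediment communities. A plate reader took A600 readings hourly over 72 h, and three biological replicates were averaged. Relative growth (dAUC) is the spline-integrated area under the growth curve relative to the mean of the DMSO controls.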
# Community 8 = system: Community 8
# Method in brief: as §1
# Community 9 = system: Community 9
# Method in brief: as §1
# [1] = system: Flavobacterium 1 (Flavobacterium glaciei)
# Method in brief: as §1
# [2] = system: Flavobacterium 2 (Flavobacterium succinicans)
# Method in brief: as §1
# [3] = system: Hymenobacter 1 (Hymenobacter glaciei)
# Method in brief: as §1
# [4] = system: Microbacterium 1 (Microbacterium arborescens)
# Method in brief: as §1
# [5] = system: Neobacillus 1 (Neobacillus soli)
# Method in brief: as §1
# [6] = system: Oryzobacter 1 (Oryzobacter terrae)
# Method in brief: as §1
# [7] = system: Paenibacillus 1 (Paenibacillus castaneae)
# Method in brief: as §1
# [8] = system: Prolinoborus 1 (Prolinoborus fasciculus)
# Method in brief: as §1
# [9] = system: Pseudomonas 1 (Pseudomonas baetica)
# Method in brief: as §1
# [10] = system: Pseudomonas 2 (Pseudomonas vancouverensis)
# Method in brief: as §1
# [11] = system: Pseudomonas 3 (Pseudomonas mandelii)
# Method in brief: as §1
# [12] = system: Pseudomonas 4 (Pseudomonas peli)
# Method in brief: as §1
# [13] = system: Pseudomonas 5 (Pseudomonas baetica)
# Method in brief: as §1
# [14] = system: Pseudomonas 6 (Pseudomonas sp.)
# Method in brief: as §1
# [15] = system: Rhizobium 1 (Rhizobium herbae)
# Method in brief: as §1
# [16] = system: Serratia 1 (Serratia sp. 2015-2462-01)
# Method in brief: as §1
# [17] = system: Sphingomonas 2 (Sphingomonas sp.)
# Method in brief: as §1
SMILES,relative growth (Community 7),relative growth (Community 8),relative growth (Community 9),relative growth [1],relative growth [2],relative growth [3],relative growth [4],relative growth [5],relative growth [6],relative growth [7],relative growth [8],relative growth [9],relative growth [10],relative growth [11],relative growth [12],relative growth [13],relative growth [14],relative growth [15],relative growth [16],relative growth [17]
CNC(=O)CSP(=S)(OC)OC,1.12,0.999,0.921,1.06,0.966,0.971,1,0.948,1.07,0.975,0.985,0.984,0.991,1.02,0.963,1.02,1.19,1.05,0.96,1.07
CSc1nc(NC(C)C)nc(NC(C)C)n1,1.02,0.97,0.97,1.02,0.946,0.914,1.02,0.987,0.978,0.877,0.989,1.14,1.02,1.02,0.949,1.03,1.08,0.858,0.983,0.989
COc1ccc(-c2ccccc2)cc1NNC(=O)OC(C)C,0.932,0.986,0.868,0.888,0.898,0.987,1.06,0.89,1.02,0.873,0.918,1.14,0.964,1.05,0.951,1.08,1.17,0.865,0.932,0.92
CS(=O)(=O)c1cc(C(F)(F)F)ccc1C(=O)c1cnoc1C1CC1,0.983,1.02,1.09,1.01,1.07,1.04,1.02,1.06,0.94,1.13,1,0.985,1.02,1.01,1.02,0.96,0.911,1.11,1.06,1.11
O=[N+]([O-])/N=C1\NCCN1Cc1ccc(Cl)nc1,1.11,1.05,1.07,0.997,1.07,1.14,1,1.06,0.944,1.15,0.987,0.857,0.973,1.04,1.01,0.978,0.932,0.991,0.968,0.979
N#CCNC(=O)c1cnccc1C(F)(F)F,1.01,0.986,0.902,0.973,0.944,0.973,1.01,0.935,1.09,0.935,1.03,1.05,0.996,0.97,0.996,1.01,1.07,0.857,0.947,1.08
COc1cccc(C(=O)NN(C(=O)c2cc(C)cc(C)c2)C(C)(C)C)c1C,1.12,1.03,0.893,0.818,0.92,0.923,0.977,0.914,1.06,0.926,0.981,1.04,1.01,1.04,0.987,1.05,1.12,0.96,0.934,0.977
CON(C)C(=O)Nc1ccc(Cl)c(Cl)c1,1.01,1.07,1.03,1.01,0.923,0.961,1.05,0.908,1.04,1,0.886,0.986,0.949,0.991,0.982,0.984,1.02,0.869,0.978,1.02
Nc1c([N+](=O)[O-])ccc(Oc2ccccc2)c1Cl,0.955,1.03,0.907,0.864,0.917,1.09,1.03,0.913,1.05,0.843,0.962,1.15,0.982,1.03,0.949,1.02,1.15,0.888,0.946,0.871
N#Cc1cc(Br)c(O)c(Br)c1,1.07,1.05,1.08,1.02,0.951,0.861,1.05,0.842,0.742 (active),1.16,0.996,1.06,1.02,1.09,0.964,1.05,1.12,0.751,0.998,1.06
O=C1C2CC=CCC2C(=O)N1SC(Cl)(Cl)Cl (stereo not given),0.95,0.794,0.473 (active),0.948,0.9,0.968,1,0.917,0.991,1.06,0.598 (active),0.601 (active),0.983,0.941,0.796 (active),0.954,0.879,0.519 (active),0.813 (active),0.398 (active)
CS(=O)(=O)NC(=O)c1cc(Oc2ccc(C(F)(F)F)cc2Cl)ccc1[N+](=O)[O-],1.04,1.05,1.07,1.06,1.02,1.04,1.03,1.02,0.957,1.03,1.01,1.01,1,1,0.996,1.04,1.07,0.917,1.02,1.02
COCC(C)N(C(=O)CCl)c1c(C)csc1C (stereo not given),0.996,1.01,1.01,0.948,1.01,0.962,1.04,0.98,0.982,0.961,0.925,1.04,0.974,1,0.962,1.07,1.15,1.04,0.939,1.01
